Test [1] can be described thus: qHTS RealTime-Glo MT Cell Viability Assay in HepG2 cells - 8 hour (AID 1224873). Also: nearly all actives have a fitted effect of over 55% in size. Also: potency is read from the fitted curve at half-maximal effect. The gist of the method: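 HepG2 cells (600/well) mixed with RealTime-Glo MT reagent, settled 5 h at 37 C/5% CO2 before compound addition. Nonlytic NanoLuc luminescence from viable-cell prosubstrate reduction read repeatedly during 40 h treatment at 37 C.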
On the technique in general: In qHTS, concentration-response curves come from the screen itself.

The nature of test [2]: qHTS RealTime-Glo MT Cell Viability Assay in HEK293 cells - 40 hour (AID 1224874). Also: nearly all actives have a fitted effect of over 50% in size. Also: potency is read from the fitted curve at half-maximal effect. The following applies: RealTime-Glo luminescence; max response: active compounds read low. The gist of the method: (§1)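 qHTS format; HEK293 cells with NanoLuc/prosubstrate reagent, 37 C/5% CO2 for 5 h pre-dosing; compounds 23 nL in DMSO; luminescence at each time point reflects viable cells.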
The nature of test [3]: A CellTox Green Cytotoxicity Assay to monitor cytotoxicity in HEK293 cells - 24 hour (AID 1224875). Also: nearly all actives have a fitted effect of over 45% in size. Also: potency is read from the fitted curve at half-maximal effect. The gist of the method:
(§2)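 Each value comes from one timepoint of a single continuous run in which HEK293 cells with CellTox Green were exposed to compound for up to 40 h at 37 C, dye fluorescence rising with cell death.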

Test [4] is described as follows: A CellTox Green Cytotoxicity Assay to monitor cytotoxicity in HepG2 cells - 16 hour (AID 1224876). Also: nearly all actives have a fitted effect of over 45% in size. Also: potency is read from the fitted curve at half-maximal effect. The gist of the method:
(§3)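 Continuous culture of HepG2 cells with a membrane-impermeant DNA dye; rising fluorescence marks dead cells. Compound exposure lasted up to 40 h at 37 C, with reads every 8 h from 0 h.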

Test [5] is described as follows: qHTS RealTime-Glo MT Cell Viability Assay in HepG2 cells - 32 hour (AID 1224877). Also: nearly all actives have a fitted effect of over 55% in size. Also: potency is read from the fitted curve at half-maximal effect. The gist of the method: (§4)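 HepG2 cells (600/well) were dispensed with RealTime-Glo reagents, incubated 5 h at 37 °C, then treated with compounds in DMSO for up to 40 h. Nonlytic NanoLuc luminescence reflecting viable cells was read at each stated time point.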
Test [6] is described as follows: A CellTox Green Cytotoxicity Assay to monitor cytotoxicity in HepG2 cells - 24 hour (AID 1224878). Also: nearly all actives have a fitted effect of over 45% in size. Also: potency is read from the fitted curve at half-maximal effect. The gist of the method:
as §3

Test [7] is described as follows: A CellTox Green Cytotoxicity Assay to monitor cytotoxicity in HepG2 cells - 40 hour (AID 1224879). Also: nearly all actives have a fitted effect of over 40% in size. Also: potency is read from the fitted curve at half-maximal effect. The gist of the method: as §3
Test [8] can be described thus: qHTS RealTime-Glo MT Cell Viability Assay in HEK293 cells - 0 hour (AID 1224880). Also: top concentration of the series differs between compounds; nearly all actives have a fitted effect of over 45% in size. The gist of the method: as §1
A short description of test [9]: A CellTox Green Cytotoxicity Assay to monitor cytotoxicity in HEK293 cells - 32 hour (AID 1224881). Also: nearly all actives have a fitted effect of over 40% in size. Also: potency is read from the fitted curve at half-maximal effect. The gist of the method:
as §2

Test [10] is described as follows: A CellTox Green Cytotoxicity Assay to monitor cytotoxicity in HepG2 cells - 0 hour (AID 1224882). Also: nearly all actives have a fitted effect of over 35% in size. The gist of the method: as §3
Test [11] in a line: A CellTox Green Cytotoxicity Assay to monitor cytotoxicity in HepG2 cells - 32 hour (AID 1224883). Also: nearly all actives have a fitted effect of over 50% in size. Also: potency is read from the fitted curve at half-maximal effect. Summed up:
as §3

Test [12] is described as follows: A CellTox Green Cytotoxicity Assay to monitor cytotoxicity in HEK293 cells - 8 hour (AID 1224884). Also: nearly all actives have a fitted effect of over 35% in size. Also: potency is read from the fitted curve at half-maximal effect. Summed up:
as §2

The nature of test [13]: qHTS RealTime-Glo MT Cell Viability Assay in HepG2 cells - 16 hour (AID 1224885). Also: nearly all actives have a fitted effect of over 50% in size. Also: potency is read from the fitted curve at half-maximal effect. Summed up: as §4
The nature of test [14]: qHTS RealTime-Glo MT Cell Viability Assay in HEK293 cells - 24 hour (AID 1224886). Also: nearly all actives have a fitted effect of over 50% in size. Also: potency is read from the fitted curve at half-maximal effect. Summed up:
(§5)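 HEK293 cells seeded with NanoLuc/prosubstrate reagent, rested 5 h at 37 C, then dosed and kept at 37 C up to 40 h. Nonlytic real-time luminescence from viable cells read at 0, 8, 16, 24, 32 and 40 h.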

A short description of test [15]: A CellTox Green Cytotoxicity Assay to monitor cytotoxicity in HEK293 cells - 16 hour (AID 1224888). Also: nearly all actives have a fitted effect of over 35% in size. Also: potency is read from the fitted curve at half-maximal effect. The gist of the method: as §2
Test [16] is described as follows: qHTS RealTime-Glo MT Cell Viability Assay in HepG2 cells - 0 hour (AID 1224889). Also: nearly all actives have a fitted effect of over 50% in size. The gist of the method: as §4
Test [17] can be described thus: A CellTox Green Cytotoxicity Assay to monitor cytotoxicity in HepG2 cells - 8 hour (AID 1224890). Also: nearly all actives have a fitted effect of over 45% in size. Also: potency is read from the fitted curve at half-maximal effect. The gist of the method: as §3
A short description of test [18]: qHTS RealTime-Glo MT Cell Viability Assay in HEK293 cells - 8 hour (AID 1224887). Also: nearly all actives have a fitted effect of over 50% in size. Also: potency is read from the fitted curve at half-maximal effect. Summed up: as §1
Test [19] is described as follows: qHTS assay to identify small molecule antagonists of the estrogen receptor alpha (ER-alpha) signaling pathway using the BG1 cell line in the presence of 0.1 nM 17-beta-estradiol - cell viability counter screen (AID 1259241). Also: nearly all actives have a fitted effect of over 40% in size. Also: potency is read from the fitted curve at half-maximal effect. Summed up: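 Measures cytotoxicity alongside the ER-alpha antagonist readout: VM7Luc4E2 cells, charcoal-stripped serum, 0.1 nM 17beta-estradiol final, 22 hr compound incubation at 37C, CellTiter-Fluor fluorescence.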

A short description of test [20]: qHTS RealTime-Glo MT Cell Viability Assay in HEK293 cells - 16 hour (AID 1224872). Also: nearly all actives have a fitted effect of over 50% in size. Also: potency is read from the fitted curve at half-maximal effect. The gist of the method:
as §5

The values below come from PubChem BioAssay (Tox21).

Molecules are shown by their SMILES. Values joined by “and” are separate entries in the source; they are usually repeats but may differ in a detail not shown here. Equal entries are not always repeated. Results filed as inconclusive are left out. Active and inactive are the calls of the source. Calls follow the shape of the dose curve; as a rule, active = well fitted curve in the direction sought with a large enough effect in the repeat runs; inconclusive = weak or mixed curves; inactive = no such curve, though single readings can be large; an effect the other way counts as inactive or inconclusive.
% is scaled to controls: 0 for no effect and ±100 for the full control effect.

Consider `c1ccc(CSCc2ccccc2)cc1`, for which the Potency result in test [1], in test [3], in test [4], in [5], in [6] and in test [7] was “inactive” each time. Besides, the Potency entry in test [8], in test [9], in test [10], in [11], in test [12] and in test [13] was “inactive” throughout. The Potency entry in [14], in test [15], in [16] and in [17] was “inactive” each time. In addition, the max response in test [2] was -5.29% (inactive).

`Cc1onc(-c2ccccc2Cl)c1C(=O)N[C@@H]1C(=O)N2[C@@H]1SC(C)(C)[C@@H]2C(=O)O`: the Potency entry in test [1], in test [3], in test [4], in test [5], in test [6] and in test [7] was “inactive” throughout. Further, the Potency entry in test [8], in test [9], in test [10], in [11], in [12] and in test [13] was “inactive” each time. For the same compound, the Potency entry in test [14], in [18], in test [15], in test [16] and in test [17] was “inactive” in each case. Also, the max response in test [2] was -0.669% (inactive).

For `CCCCCCC[N+](CC)(CC)CCCCc1ccc(Cl)cc1`, the Potency result in test [1], in [3], in test [8], in test [10], in [12] and in [15] was “inactive” each time. Besides, the Potency entry in test [16] and in [17] was “inactive” in each case. In addition, the Potency was 1.9 µM (active) in test [2]; 26.8 µM (active) in test [4]; 23.9 µM (active) in [5]; 26.8 µM (active) in [6]; 23.9 µM (active) in test [7]; 23.9 µM (active) in test [11]. For the same compound, in [19], the Potency was 26.6 µM (active).

With `CSc1ccc(C(=O)c2[nH]c(=O)[nH]c2C)cc1`, the Potency result in test [1], in [3], in test [4], in test [5], in test [6] and in test [7] was “inactive” each time. Also, the Potency entry in [8], in [9], in [10], in test [11], in [12] and in [13] was “inactive” in each case. Besides, the Potency result in [14], in test [18], in [15], in test [16], in [17] and in test [19] was “inactive” throughout. Further, the max response in test [2] is 2.74% (inactive).

Consider `CCCN(CCC)C(=O)C(CCC(=O)OCCCN1CCN(CCOC(=O)Cc2c(C)n(C(=O)c3ccc(Cl)cc3)c3ccc(OC)cc23)CC1)NC(=O)c1ccccc1` (configuration not stated), for which the Potency in test [20] was 21.3 µM (active); in [4], 23.9 µM (active); in [6], 23.9 µM (active); in test [7], 23.9 µM (active); in [11] it was 23.9 µM (active); in test [18], 23.9 µM (active). Besides, the Potency in test [19] is 13.3 µM (active). Also, the Potency entry in [3], in test [8], in test [9], in test [10], in test [12] and in [15] was “inactive” throughout. Besides, the Potency result in test [16] was “inactive”.

For `Cc1cc(O)c(Cl)c(C)c1Cl`, the Potency entry in [20], in [5], in [8], in test [10], in test [13] and in test [14] was “inactive” throughout. For the same compound, the Potency entry in [16] and in [19] was “inactive” each time. The max response in [2] was -27.6% (inactive). In addition, the Potency in [6] is 54.9 µM (active); in [7], 49 µM (active); in [11], 54.9 µM (active).

With `N=C1N=C(N)c2cc3ccccc3cc21`, the Potency in test [20] was 27.5 µM (active); in [3] it was 54.9 µM (active); in [4] it was 43.6 µM (active); in test [5] it was 24.5 µM (active); in test [6], 24.5 µM (active); in [7] it was 24.5 µM (active). Further, the Potency in [9] is 54.9 µM (active); in test [11] it was 33.4 µM (active); in [12], 54.9 µM (active); in test [13], 38.9 µM (active); in test [14], 24.5 µM (active); in test [18], 43.6 µM (active). Besides, in test [15], the Potency was 54.9 µM (active). Moreover, the Potency result in [8], in test [10] and in [16] was “inactive” each time.

With `CCCCCCCC(=O)[O-].CCCCCCCC(=O)[O-].[Zn+2]`, the Potency result in [1], in [3], in test [5], in test [6], in test [7] and in test [8] was “inactive” each time. Moreover, the Potency result in test [9], in [11], in test [12], in test [13], in [14] and in test [15] was “inactive” throughout. Moreover, the Potency result in [16], in [17] and in [19] was “inactive” throughout. Moreover, the max response in test [2] is 9.04% (inactive).

`Cc1ccc(O)c(C(C)(C)C)c1`: the Potency entry in [1], in test [5], in test [8], in [10], in test [12] and in [13] was “inactive” in each case. In addition, the Potency entry in test [14], in test [18], in [15] and in [19] was “inactive” each time. Further, the max response in test [2] was -17.7% (inactive) and -1.19% (inactive). Moreover, the Potency was 48.9 µM (active) in test [3]; 38.8 µM (active) and 34.7 µM (active) in test [4]; 43.6 µM (active) and 34.7 µM (active) in [6]; 43.6 µM (active) and 34.7 µM (active) in test [7]; 43.6 µM (active) in test [9]; 43.6 µM (active) and 34.7 µM (active) in test [11]. Moreover, the Potency in [17] was 48.9 µM (active) and 38.9 µM (active).

Consider `Cc1cccc(S(=O)(=O)O)c1C`, for which the Potency result in test [1], in test [3], in test [4], in test [5], in test [6] and in [7] was “inactive” throughout. Further, the Potency result in test [8], in test [9], in test [10], in test [11], in [13] and in test [14] was “inactive” throughout. The Potency entry in [18], in test [15], in test [16], in test [17] and in test [19] was “inactive” in each case. Further, the max response in [2] is -3.36% (inactive).

As for `CC(C)(C)NC(=O)[C@@H]1C[C@@H]2CCCC[C@@H]2CN1C[C@@H](O)[C@H](Cc1ccccc1)NC(=O)[C@H](CC(N)=O)NC(=O)c1ccc2ccccc2n1`, the Potency in [20] was 24.9 µM (active); in test [2], 17.6 µM (active); in test [6], 55.7 µM (active); in [7], 49.6 µM (active); in [11], 55.7 µM (active); in test [13] it was 55.7 µM (active). In addition, the values for the Potency in test [14] and in [19] were 19.7 µM (active) and 27.7 µM (active), respectively. The Potency entry in [8], in test [10], in [12], in [15], in test [16] and in [17] was “inactive” in each case.

Regarding `CCCCCCCC[P+](CCCCCCCC)(CCCCCCCC)CCCCCCCC`, the Potency in test [1] was 17.3 µM (active); in [2] it was 0.194 µM (active); in test [3] it was 4.87 µM (active); in test [4], 12.2 µM (active); in [5], 12.2 µM (active); in test [6] it was 9.71 µM (active). Besides, the Potency in test [7] is 10.9 µM (active); in [9], 4.87 µM (active); in test [11], 10.9 µM (active); in test [12], 10.9 µM (active); in [13], 17.3 µM (active); in test [14], 1.73 µM (active). Also, the figures for the Potency in test [15] and in test [17] were 10.9 µM (active) and 17.3 µM (active), respectively. In addition, the Potency entry in [10] is “inactive”.
